According to PubChem BioAssay AID720700 (The Scripps Research Institute Molecular Screening Center, 2013):
About 3,100 (0.84%) of roughly 370,000 compounds were called active. The entries come from a sample that favours actives as a whole. A number with no mark means an inactive call. Rule as the data show it: active = inhibition above about 9.5%; inactive = the rest.

Target: 1-phosphatidylinositol 4,5-bisphosphate phosphodiesterase gamma-1 (Homo sapiens) (UniProt P19174)
Experiment: PLC-gamma1 enzyme inhibitors, primary screen, biochemical, fluorescence, purified enzyme (AID 720700)
Details: purified PLC-gamma1, fluorogenic substrate, at 12.2 µM, hits give high values

Sequence of 1-phosphatidylinositol 4,5-bisphosphate phosphodiesterase gamma-1 (Homo sapiens) (P19174 whole entry, looked up): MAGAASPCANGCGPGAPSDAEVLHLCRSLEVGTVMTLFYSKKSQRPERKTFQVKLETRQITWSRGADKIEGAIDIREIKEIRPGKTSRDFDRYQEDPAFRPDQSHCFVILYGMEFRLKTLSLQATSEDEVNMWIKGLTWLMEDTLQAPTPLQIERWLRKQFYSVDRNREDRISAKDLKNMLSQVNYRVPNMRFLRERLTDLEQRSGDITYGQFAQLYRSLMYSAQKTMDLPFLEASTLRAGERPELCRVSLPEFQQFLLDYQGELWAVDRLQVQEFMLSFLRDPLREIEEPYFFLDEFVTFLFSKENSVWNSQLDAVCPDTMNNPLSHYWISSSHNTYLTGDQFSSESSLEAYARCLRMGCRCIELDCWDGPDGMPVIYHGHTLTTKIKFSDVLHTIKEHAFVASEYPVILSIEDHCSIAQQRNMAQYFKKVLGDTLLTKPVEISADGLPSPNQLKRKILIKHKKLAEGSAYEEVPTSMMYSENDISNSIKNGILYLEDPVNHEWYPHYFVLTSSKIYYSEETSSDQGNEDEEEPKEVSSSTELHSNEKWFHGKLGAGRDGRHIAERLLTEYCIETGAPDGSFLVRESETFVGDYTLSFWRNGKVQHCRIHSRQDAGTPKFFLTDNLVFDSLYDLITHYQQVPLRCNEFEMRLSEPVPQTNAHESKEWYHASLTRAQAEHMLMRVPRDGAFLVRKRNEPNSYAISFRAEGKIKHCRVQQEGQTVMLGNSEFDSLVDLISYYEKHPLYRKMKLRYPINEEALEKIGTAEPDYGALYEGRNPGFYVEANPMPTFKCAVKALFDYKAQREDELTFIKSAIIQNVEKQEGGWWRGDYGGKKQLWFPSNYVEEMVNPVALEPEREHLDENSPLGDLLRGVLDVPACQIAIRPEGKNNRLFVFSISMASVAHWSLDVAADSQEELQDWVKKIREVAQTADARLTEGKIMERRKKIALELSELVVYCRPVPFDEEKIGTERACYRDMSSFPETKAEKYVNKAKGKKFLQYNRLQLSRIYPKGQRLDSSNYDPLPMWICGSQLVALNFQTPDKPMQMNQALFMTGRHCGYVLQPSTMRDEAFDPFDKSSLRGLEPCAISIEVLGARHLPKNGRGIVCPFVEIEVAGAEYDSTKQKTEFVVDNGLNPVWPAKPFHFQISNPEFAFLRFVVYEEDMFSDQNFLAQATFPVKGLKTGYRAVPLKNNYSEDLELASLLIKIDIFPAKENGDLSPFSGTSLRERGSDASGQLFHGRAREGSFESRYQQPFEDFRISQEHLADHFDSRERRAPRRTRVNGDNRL

SMILES	inhibition
CN(C(=O)c1cccc(NC(=O)Cc2cccc(NC(=O)C3CCCN(C(=O)C4CC4)C3)c2)c1)C1CCC1 (centres undefined)	0.32%
O=C1CC[C@@]23CCCN2C(=O)CCC[C@H]3[C@H]1Cc1ccccc1	0.07%
C[C@H](CO)N1C[C@H](C)[C@@H](CN(C)C(=O)C2CCCCC2)OCc2cnnn2CCCC1=O	0.86%
O=C(Nc1cc(Cl)cc(Cl)c1)OCCN1CCCC12CCC(c1ccccc1)CC2 (centres undefined)	-0.68%
O=C(OC12CCCN(C1)/C(=C/c1cccnc1)C2)C1CCCC1 (centres undefined)	2.54%
Cc1ccc(C(=O)NC2CCN(C(=O)N3CCOCC3)CC2)cc1	4.32%
O=c1c([N+](=O)[O-])cc(C(F)(F)F)cn1Cc1cccc(Cl)c1	11.6% (active)
COC(=O)[C@]12C[C@H](CC(=O)NCc3cccs3)C(=O)N(CCc3ccc(OC)c(OC)c3)C1=C[C@H](C(C)C)O[C@@H]2C1CC1	0.22%
O=C(Cn1nnc2ccccc2c1=O)NCc1ccc(Cl)cc1	6.08%
O=S(=O)(c1ccc(F)cc1)N1CCN(C(=S)NC2CCCC2)CC1	10.9% (active)
O=C(c1c[nH]c2ccccc12)N1CCC(Oc2cccnc2)CC1	5.31%
Cc1ccc(NC(=O)Cc2cccc(F)c2)c(S(=O)(=O)N2CCOCC2)c1	-42.8%
COc1cccc(/C=C2\CC3(OC(C)=O)CCCN2C3)c1 (centres undefined)	-1.03%
CCOC(=O)C1=C(C)NC2=C(C(=O)CC(C)(C)C2)C1c1ccc2c(c1)OCO2 (centres undefined)	-75.8%
O=C(CN1CCC(NC(=O)NCc2ccccc2)CC1)Nc1ccc2c(c1)OCCO2	-0.43%
CCc1ccc(-c2nc(SCC(=O)NC3CCCC3)n[nH]2)cc1	9.58% (active)
Cc1ccc(C(c2nnnn2CS(=O)(=O)c2ccc(C)cc2)N2CCC(C)CC2)cc1 (centres undefined)	0.22%
C[C@@H]1ON(C)[C@H]2C[C@H]3c4[nH]c5cccc(-c6ccc7c(c6)OCO7)c5c4CCN3C[C@@H]12	-51.7%
COC(=O)[C@]1(C#N)CC(=O)N(CC2CCCCC2)[C@@H]1c1ccccc1	8.67%
Cc1cc(C(=O)NN=C/C=C/c2ccco2)n[nH]1	-16.7%
O=C(NCCc1c[nH]c2ccccc12)OCc1cn(-c2c(F)cccc2F)nn1	-2.05%
O=C(NCc1cccnc1)c1cc(C2CCCCN2C(=O)CCc2ccccc2)on1 (centres undefined)	12.8% (active)

SMILES	inhibition
Cc1ccc(CN2CC(C(=O)NNC(=O)Cn3ccc(C(F)(F)F)n3)CC2=O)cc1 (centres undefined)	2.76%
CN(CCO)Cc1csc2ccc(Br)cc12	1.91%
CN(C)/C=C(/C(=O)c1ccc(F)cc1)S(=O)(=O)c1ccc(F)cc1	-0.23%
CCCCOCCCNC(=O)C[C@H]1C[C@@]2(C(=O)OC)C(=C[C@H](COCc3ccccc3)O[C@@H]2C)N(Cc2cccc3ccccc23)C1=O	2.09%
C=CCNC(=O)C12CC3CC(C1)CC(C(=O)NCC=C)(C3)C2	-0.37%
COc1ccc(C(=O)Nc2c(N)nc(SCC(=O)Nc3ccc(C(C)=O)cc3)[nH]c2=O)cc1	-0.47%
O=C(CSc1nnc(-c2ccncc2)n1-c1ccc(Cl)cc1)Nc1ccc(C(=O)O)cc1	-0.57%
CN(CC(=O)NC1CCCCC1)S(=O)(=O)c1cccc2cccnc12	-1.31%
CCN(CC)Cc1cc(C(C)=O)ccc1O	3.56%
CC1(C)CC(=O)C=C(NCCCN2CCCC2=O)C1	1.47%
Cc1nc(-c2ccc(F)cc2)c(CC(=O)N2CCN(S(=O)(=O)c3ccc(F)cc3)CC2)s1	12.6% (active)
COc1ccc(CN2C(=O)N3Cc4cc(OC)ccc4C3CS2(=O)=O)cc1 (centres undefined)	0.38%
O=C1N/C(=N\N=C\c2ccco2)SC1Cc1ccc(F)cc1 (centres undefined)	2.17%
COc1cccc(N(C)C(=O)[C@@H](C)[C@@H](O)c2ccc3ccccc3c2)c1	-0.17%
COc1ccc(CCNC(=O)CSc2nc3c([nH]2)c(=O)n(C)c(=O)n3C)cc1	-0.19%
CN(C(=O)c1cccc(NC(=O)Cc2ccc(NC(=O)C3CCN(C(=O)C4CCCCC4)CC3)cc2)c1)C1CCC1	1.78%
CS(=O)(=O)N(Cc1ccc(Cl)cc1)c1ccc(C(=O)NCCSCc2ccco2)cc1	9.72% (active)
Cc1ccc(Cn2cc(CN3[C@@H](CC(C)C)COc4ccc(Cl)cc4S3(=O)=O)nn2)cc1	1.86%
CC(C)CNc1cccc2c1S(=O)(=O)N(Cc1cn(Cc3ccccc3C(F)(F)F)nn1)Cc1ccccc1O2	-4.63%
COC(=O)C1CN(CC(C)C)CCS(=O)(=O)N1Cc1ccc(C)cc1 (centres undefined)	2.01%
CC1(C)CC(=O)C=C(NCCCNC2CCCCC2)C1	2.3%
COc1ccc(CCNC(=O)COC(=O)Cc2ccccc2F)cc1	10.7% (active)
